Source: PubChem BioAssay
CYP2C9 inhib: blocks human cytochrome P450 2C9; AID 777; CYP2C9 Supersomes, luciferin-H conversion, luminescence; inhibition, % at 5 µM; 20% of 96,000 active; P11712;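 active means blocking of liver enzyme CYP2C9 beyond about 50% at 5 µM, limit read from the data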
Target sequence (P11712 whole entry, looked up): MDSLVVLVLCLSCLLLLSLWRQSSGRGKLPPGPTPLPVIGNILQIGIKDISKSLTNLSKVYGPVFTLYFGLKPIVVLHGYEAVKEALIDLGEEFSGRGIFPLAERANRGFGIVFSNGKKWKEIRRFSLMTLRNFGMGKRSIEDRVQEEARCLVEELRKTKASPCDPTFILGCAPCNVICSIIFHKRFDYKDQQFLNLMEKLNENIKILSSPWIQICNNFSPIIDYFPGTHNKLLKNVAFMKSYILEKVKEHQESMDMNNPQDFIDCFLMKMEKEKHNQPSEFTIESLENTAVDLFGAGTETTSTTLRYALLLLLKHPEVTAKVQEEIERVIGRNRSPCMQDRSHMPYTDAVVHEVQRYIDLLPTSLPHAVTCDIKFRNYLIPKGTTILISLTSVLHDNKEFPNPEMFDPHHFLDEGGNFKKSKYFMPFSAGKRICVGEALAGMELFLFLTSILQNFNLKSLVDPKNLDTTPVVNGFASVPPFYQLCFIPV
CYP2C19 activ: activators of human cytochrome P450 2C19. P33261. recombinant CYP2C19, luciferin-H EGE luminescence; hits give high values; 0 = fully inhibited enzyme, 1 = untreated enzyme. activation factor at 5 µM. 96,000 tested, under 10 active;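 active means activation factor of at least 2 at 5 µM in the primary screen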
CYP2C19 inh: human CYP2C19 inhibition. 21% of 96,000 active. CYP2C19 Supersomes, luciferin-H EGE luminescence, 30 min. inhibition, % at 5 µM. P33261. AID 778;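 active means CYP2C19 inhibition above a set limit at 5 µM in the primary screen, cut at about 50% in these data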
CYP2C9 act: increases human cytochrome P450 2C9 activity; P11712; activation factor at 5 µM; recombinant CYP2C9, luciferin-H conversion, luminescence; hits give high values; factor 1 = untreated enzyme, 0 = blocked; 1.4% of 96,000 active;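 active means activation factor of 2 or more for CYP2C9 at a 5 µM dose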
Cav32 inh: human Cav3.2 channel inhibition, primary screen | B-score at 10 µM | O95180 | Cav3.2-expressing cells, Fluo-4 calcium fluorescence FDSS; hits give low values | AID 449739 | 4% of 100,000 active;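 active means single-dose well whose peak fluorescence ratio is a statistical outlier from its plate by either plate-standardised score or position-corrected B-score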
Numbers stand for hits; n = inactive; x = no result shown. This is a sample that favours compounds with a hit; in the whole collection about 27% have one here.

SMILES	CYP2C9 inhib	CYP2C19 activ	CYP2C19 inh	CYP2C9 act	Cav32 inh
CCOCc1nc(N)[nH]c(=O)c1Cc1ccc(OC(C)C)cc1	x	x	x	x	n
COc1ccc(-n2c(SCC(=O)Nc3nc(C)cs3)nnc2-c2ccoc2C)cc1	x	x	x	x	-6.5
Cc1ccc(-c2nc(N/N=C/c3ccncc3)c3ccccc3n2)cc1	94.2	n	97.9	n	n
CCCn1c(N)c(C(=O)CSc2nc3ccccc3n2CCC#N)c(=O)n(C)c1=O	n	n	n	n	n
CCOC(=O)c1c(C2CC2)csc1NC(C)=O	n	n	n	n	n
CCOP(=O)(c1ccccc1)c1nc(-c2ccccc2Cl)oc1N1CCCCC1 (configuration not stated)	x	x	x	x	-11
O=C1c2ccccc2S(=O)(=O)N1CCOc1ccccc1	n	n	97.8	n	n
COc1ccc(OC)c(NC(=O)C(=O)N/N=C/c2ccccc2[N+](=O)[O-])c1	n	n	n	2.2	n
NC(=O)CNC(=O)[C@@H]1CC2(CC(c3ccccc3)=NO2)CN1C(=O)c1ccc(Br)cc1 (some centres not stated)	n	n	n	n	n
O=C(NC1CCCCC1)C(c1ccc2ncccc2c1)N(Cc1ccc(F)cc1)C(=O)c1cccs1 (configuration not stated)	84	n	66	n	x
COc1ccccc1C(c1nnnn1CCc1ccccc1)N1CCN(c2ccccc2)CC1 (configuration not stated)	n	n	n	n	-5.88
COc1ccc(N2CCN(S(=O)(=O)c3cccs3)CC2)cc1	n	n	77	n	n
O=C(c1cnccn1)N1CCN(S(=O)(=O)c2ccc3ccccc3c2)CC1	n	n	94.6	n	n
CCOC(=O)c1c(-c2ccc(OC)cc2)csc1NC(=O)CCN1C(=O)c2ccccc2C1=O	78	n	55	n	n
CC(C)(C)n1nnnc1C(c1ccc(Cl)cc1)N1CCCc2ccccc21 (configuration not stated)	76.3	n	83.5	n	n
Fc1ccc(C(c2nnnn2C2CCCC2)N(Cc2ccco2)CC2CCCO2)cc1 (configuration not stated)	n	n	n	n	-3.96
COc1ccc(NS(=O)(=O)c2ccc(Oc3ncccn3)cc2)cc1	69.2	n	81.3	n	n
CCOC(=O)N1CCN(C(=O)CN(c2ccc(OC)cc2)S(C)(=O)=O)CC1	x	x	x	x	n
COc1cccc(C2CC(c3ccc(C)cc3)n3ncnc3N2)c1 (configuration not stated)	63	n	97	n	n
CC1CCCN(C(=O)CNC(=O)Cn2ccc3ccccc3c2=O)C1 (configuration not stated)	n	n	n	n	n
Cc1ccc(N(C(=O)c2ccc(Br)o2)C2C=CS(=O)(=O)C2)cc1 (configuration not stated)	n	n	n	n	n
S=c1[nH]nc(COc2ccccc2)n1/N=C/C(Cl)=C/c1ccccc1	n	n	n	n	n
O=C(CCCOc1ccc(Cl)cc1)N1CCOCC1	n	n	87	n	n
Cc1cc(C(=O)CSc2nnc(-c3ccccc3)n2C)c(C)n1C	n	n	78	n	n
CCC(C)OC(=O)C1=C(C)OC23OC(N)=C(C#N)C12C(=O)c1ccccc13 (configuration not stated)	x	x	x	x	-2.7
SMILES	CYP2C9 inhib	CYP2C19 activ	CYP2C19 inh	CYP2C9 act	Cav32 inh
CN1C(C(=O)NCc2ccccc2)CC2Cn3c(nc4cc5ccccc5cc43)C21 (configuration not stated)	x	x	x	x	n
CO/N=C/c1ccc(Oc2ccc(C)cc2)nc1	n	n	n	n	n
CC(=O)NC(c1cccc([N+](=O)[O-])c1)c1c(OC(C)=O)ccc2ccccc12 (configuration not stated)	x	x	x	x	n
COc1ccc(-c2cc(C(=O)Nc3cc(OC)cc(C(=O)Nc4cccc(C(F)(F)F)c4)c3)[nH]n2)cc1	x	x	x	x	n
O=S(=O)(c1cccc(S(=O)(=O)N2CCCC2)c1)c1cccc(S(=O)(=O)N2CCCC2)c1	n	n	n	n	n
CCc1ccc(CCOc2ccc(CC3SC(=O)NC3=O)cc2)nc1 (configuration not stated)	x	x	x	x	n
CCC(C)C(NC(=O)C1CCC(C)CC1)C(=O)NC1CCN(Cc2ccccc2)CC1 (configuration not stated)	x	x	x	x	n
Cc1sc(NC(=O)c2ccco2)c(CN2CCC(C)CC2)c1C	n	n	n	n	-5.2
CCCC(=O)Nc1nc2c(c(=O)[nH]1)CCCC2	n	n	n	n	n
COc1cc([N+](=O)[O-])ccc1NC(=O)CCCOc1ccc(C)cc1	n	n	n	n	n
